Active and inactive are the calls of the source.
Experiments:
[1] = small molecules captured by biotinylated probe aFSTL3 – biochemical, small-molecule microarray, fluorescence 635/667, stem cell growth factor project, primary screen (AID 1064); conditions: higher = more signal;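 also: measures binding of the biotinylated anti-FSTL3 antibody to printed compounds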
[2] = binders from COS7 lysate, DM2A8 probe, primary screen, torsin A project, cell lysate, small-molecule microarray, fluorescence 635/667 (AID 1065); conditions: higher = more signal, COS7 lysate expressing mutant human TOR1A
[3] = small molecules captured by biotinylated probe aFGF2 – biochemical, small-molecule microarray, fluorescence 635/667, stem cell growth factor project, primary screen (AID 1067); conditions: higher = more signal;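 also: measures binding of biotinylated aFGF2 protein to printed compounds on slides; z-score merges feature fluorescence and signal-to-noise across triplicate slides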
[4] = small molecules captured by biotinylated probe aFGF10 – biochemical, small-molecule microarray, fluorescence 635/667, stem cell growth factor project, primary screen (AID 1071); conditions: higher = more signal;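 also: score merges 667 nm spot intensity and signal to noise from triplicate slides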
[5] = molecular target: Neurogenic locus notch homolog protein 2 (Homo sapiens) (UniProt Q04721); assay: small molecules binding Notch2 protein – biochemical, small-molecule microarray, 635 nm fluorescence, stem cell growth factors, primary screen (AID 1073); conditions: higher = more signal
Neurogenic locus notch homolog protein 2 (Homo sapiens), sequence (Q04721 whole entry, looked up, canonical isoform): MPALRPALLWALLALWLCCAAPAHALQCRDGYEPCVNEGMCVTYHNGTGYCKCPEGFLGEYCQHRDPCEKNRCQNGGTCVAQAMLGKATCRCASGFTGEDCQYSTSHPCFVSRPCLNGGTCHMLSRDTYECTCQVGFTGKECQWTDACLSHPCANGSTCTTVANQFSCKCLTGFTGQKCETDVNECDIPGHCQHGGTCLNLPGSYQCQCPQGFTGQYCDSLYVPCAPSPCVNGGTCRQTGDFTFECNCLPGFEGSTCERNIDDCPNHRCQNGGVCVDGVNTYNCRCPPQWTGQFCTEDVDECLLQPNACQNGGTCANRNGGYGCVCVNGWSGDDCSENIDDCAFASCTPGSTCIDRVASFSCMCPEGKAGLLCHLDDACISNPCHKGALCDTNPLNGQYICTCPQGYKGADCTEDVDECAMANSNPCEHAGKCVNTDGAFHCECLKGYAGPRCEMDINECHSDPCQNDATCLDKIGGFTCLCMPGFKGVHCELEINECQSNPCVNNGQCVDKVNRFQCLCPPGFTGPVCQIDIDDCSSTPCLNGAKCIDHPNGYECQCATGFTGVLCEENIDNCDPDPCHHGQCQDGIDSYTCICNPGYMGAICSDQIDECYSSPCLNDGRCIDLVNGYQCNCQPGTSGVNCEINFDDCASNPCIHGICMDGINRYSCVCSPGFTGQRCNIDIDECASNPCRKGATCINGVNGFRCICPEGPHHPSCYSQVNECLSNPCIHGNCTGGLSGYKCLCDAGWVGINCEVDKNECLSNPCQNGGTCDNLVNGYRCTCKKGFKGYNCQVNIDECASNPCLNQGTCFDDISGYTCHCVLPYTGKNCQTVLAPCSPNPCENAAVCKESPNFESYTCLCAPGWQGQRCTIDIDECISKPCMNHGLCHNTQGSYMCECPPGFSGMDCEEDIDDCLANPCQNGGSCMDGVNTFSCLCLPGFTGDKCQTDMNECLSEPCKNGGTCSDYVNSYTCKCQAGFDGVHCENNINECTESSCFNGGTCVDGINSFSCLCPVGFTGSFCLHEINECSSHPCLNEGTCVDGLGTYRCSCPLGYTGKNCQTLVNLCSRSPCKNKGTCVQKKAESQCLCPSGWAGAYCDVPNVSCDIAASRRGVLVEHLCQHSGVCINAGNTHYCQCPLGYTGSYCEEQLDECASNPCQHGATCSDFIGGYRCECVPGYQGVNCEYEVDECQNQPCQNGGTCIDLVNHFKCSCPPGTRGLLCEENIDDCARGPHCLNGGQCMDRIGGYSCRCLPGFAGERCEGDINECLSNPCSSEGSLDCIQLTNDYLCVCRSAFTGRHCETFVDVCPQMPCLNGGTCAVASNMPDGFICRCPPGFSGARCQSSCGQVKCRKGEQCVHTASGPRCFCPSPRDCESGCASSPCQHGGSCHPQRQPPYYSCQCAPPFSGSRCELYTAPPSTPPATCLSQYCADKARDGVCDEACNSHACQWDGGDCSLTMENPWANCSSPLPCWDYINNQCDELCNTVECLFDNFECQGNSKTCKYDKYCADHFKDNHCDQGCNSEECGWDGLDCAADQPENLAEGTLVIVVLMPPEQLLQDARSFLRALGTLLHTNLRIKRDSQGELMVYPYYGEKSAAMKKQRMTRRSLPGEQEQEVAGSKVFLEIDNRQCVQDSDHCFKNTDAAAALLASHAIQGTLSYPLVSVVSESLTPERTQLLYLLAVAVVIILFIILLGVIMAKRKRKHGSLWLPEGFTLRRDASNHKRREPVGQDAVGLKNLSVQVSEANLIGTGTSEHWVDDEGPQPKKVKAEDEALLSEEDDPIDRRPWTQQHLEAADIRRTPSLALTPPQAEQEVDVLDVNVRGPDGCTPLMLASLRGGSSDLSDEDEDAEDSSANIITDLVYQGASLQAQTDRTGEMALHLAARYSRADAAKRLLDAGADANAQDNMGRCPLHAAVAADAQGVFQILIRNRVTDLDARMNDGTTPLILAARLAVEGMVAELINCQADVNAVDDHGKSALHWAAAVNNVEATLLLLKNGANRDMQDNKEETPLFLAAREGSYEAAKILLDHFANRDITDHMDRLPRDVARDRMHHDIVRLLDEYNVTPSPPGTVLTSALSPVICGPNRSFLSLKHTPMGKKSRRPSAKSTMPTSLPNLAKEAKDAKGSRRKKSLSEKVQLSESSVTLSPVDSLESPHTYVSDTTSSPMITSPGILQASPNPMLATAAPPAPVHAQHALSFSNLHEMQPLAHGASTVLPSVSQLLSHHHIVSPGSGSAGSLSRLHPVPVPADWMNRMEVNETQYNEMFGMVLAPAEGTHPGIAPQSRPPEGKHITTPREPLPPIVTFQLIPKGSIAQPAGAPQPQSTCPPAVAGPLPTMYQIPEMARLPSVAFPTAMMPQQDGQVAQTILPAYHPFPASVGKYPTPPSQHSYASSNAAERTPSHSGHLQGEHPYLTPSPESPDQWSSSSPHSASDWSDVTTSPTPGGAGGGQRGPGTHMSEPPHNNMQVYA

[6] = molecular target: Pro-neuregulin-1, membrane-bound isoform (Homo sapiens) (UniProt Q02297); assay: small molecules binding neuregulin-1 protein – biochemical, small-molecule microarray, fluorescence 635/667, psychiatric disease protein project, primary screen (AID 1075); conditions: NRG1 binding, 635 nm fluorescence, higher = more signal;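 also: score combines 667 nm spot fluorescence with signal to noise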
[7] = system: Neuregulin-1 EGF-like domain; assay: small molecules binding NRG1 EGF domain – biochemical, small-molecule microarray, 635 nm fluorescence, primary screen (AID 1081); conditions: higher = more signal;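 also: binding of the protein to compounds printed on small-molecule microarray slides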
[8] = FRG1 expression reporter modulators in myotubes – cell-based, C2C12 myotubes, firefly/Renilla luciferase, luminescence, FRG1 inhibition for FSHD, primary screen (AID 1084); conditions: FRG1 promoter luciferase, higher = more signal, called active from +8 up or from −8 down
[9] = small molecules captured by biotinylated probe aFST – biochemical, small-molecule microarray, fluorescence 635/667, stem cell growth factor project, primary screen (AID 1086); conditions: higher = more signal;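 also: score merges 667 nm fluorescence with signal-to-noise of each printed compound spot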
[10] = binders of probe aHhip on microarray, primary screen, stem cell growth factor project, biochemical, small-molecule microarray, fluorescence 635/667 (AID 1087); conditions: higher = more signal;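 also: score merges spot fluorescence at 667nm with spot signal to noise ratio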
[11] = system: PRMT1 (protein arginine N-methyltransferase 1); assay: small molecules binding arginine methyltransferase PRMT1 – biochemical, small-molecule microarray, 635 nm fluorescence, primary screen (AID 1088); conditions: higher = more signal;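 also: binding of Prmt1 protein to compounds spotted on small-molecule microarray slides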
[12] = growth effects on S. cerevisiae YJM789 – YJM789 clinical isolate, OD600, 24 h, basal, primary screen (AID 1089); conditions: higher = more signal, called active from +8 up or from −8 down;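 also: growth of clinical yeast isolate S. cerevisiae YJM 789 seeded 1000 cells per well; test concentration not given here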
[13] = S. pombe growth modifiers, basal conditions – strain 972, OD600, 24 h, no modulator, primary screen (AID 1090);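 also: basal condition with compound alone and no growth modifier present; test concentration not given here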; conditions: S. pombe 972 growth, higher = more signal, called active from +8 up or from −8 down
[14] = budding yeast growth modifiers under rapamycin – strain BY4716, OD600, 96 h, primary screen (AID 1091); also: test concentration not given here; conditions: S. cerevisiae BY4716 + rapamycin, higher = more signal, called active from +8 up or from −8 down
[15] = molecular target: Torsin-1A-interacting protein 2 (Homo sapiens) (UniProt Q8NFQ8); assay: small molecules binding lysate-expressed LULL1 – cell lysate, human LULL1 lysate, 635/667 nm fluorescence, primary screen (AID 1092); conditions: small-molecule microarray, hLULL1 lysate binding, 635 nm fluorescence; higher = more signal;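 also: probe is lysate of COS7 cells overexpressing human LULL1; score merges per-feature 667 nm fluorescence with signal-to-noise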
[16] = optical density change of DRC41 E. coli – strain DRC41, OD650, 24 h, E. coli filamentation project, primary screen (AID 1093);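 also: MC1000 strain lacking acrAB efflux and sulA so SOS filamentation is blocked; test concentration not given here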; conditions: E. coli DRC41 growth, higher = more signal, called active from +8 up or from −8 down
[17] = probe aLefty2 binding to arrayed compounds – biochemical, biotinylated probe, 635/667 nm fluorescence, primary screen (AID 1094); conditions: small-molecule microarray, higher = more signal;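 also: score merges spot fluorescence near 667 nm with spot signal-to-noise ratio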
[18] = system: Noggin (protein binding on small-molecule microarray); assay: small molecules binding Noggin protein – biochemical, 635/667 nm fluorescence, primary screen (AID 1095); conditions: 635 nm fluorescence, higher = more signal;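 also: score merges 667 nm feature fluorescence with signal to noise over triplicate slides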
[19] = molecular target: Neurogenic locus notch homolog protein 3 (Homo sapiens) (UniProt Q9UM47); assay: small molecules binding NOTCH3 protein – biochemical, 635/667 nm fluorescence, primary screen (AID 1096); conditions: small-molecule microarray, 635 nm fluorescence, higher = more signal
Neurogenic locus notch homolog protein 3 (Homo sapiens), sequence (Q9UM47 whole entry, looked up): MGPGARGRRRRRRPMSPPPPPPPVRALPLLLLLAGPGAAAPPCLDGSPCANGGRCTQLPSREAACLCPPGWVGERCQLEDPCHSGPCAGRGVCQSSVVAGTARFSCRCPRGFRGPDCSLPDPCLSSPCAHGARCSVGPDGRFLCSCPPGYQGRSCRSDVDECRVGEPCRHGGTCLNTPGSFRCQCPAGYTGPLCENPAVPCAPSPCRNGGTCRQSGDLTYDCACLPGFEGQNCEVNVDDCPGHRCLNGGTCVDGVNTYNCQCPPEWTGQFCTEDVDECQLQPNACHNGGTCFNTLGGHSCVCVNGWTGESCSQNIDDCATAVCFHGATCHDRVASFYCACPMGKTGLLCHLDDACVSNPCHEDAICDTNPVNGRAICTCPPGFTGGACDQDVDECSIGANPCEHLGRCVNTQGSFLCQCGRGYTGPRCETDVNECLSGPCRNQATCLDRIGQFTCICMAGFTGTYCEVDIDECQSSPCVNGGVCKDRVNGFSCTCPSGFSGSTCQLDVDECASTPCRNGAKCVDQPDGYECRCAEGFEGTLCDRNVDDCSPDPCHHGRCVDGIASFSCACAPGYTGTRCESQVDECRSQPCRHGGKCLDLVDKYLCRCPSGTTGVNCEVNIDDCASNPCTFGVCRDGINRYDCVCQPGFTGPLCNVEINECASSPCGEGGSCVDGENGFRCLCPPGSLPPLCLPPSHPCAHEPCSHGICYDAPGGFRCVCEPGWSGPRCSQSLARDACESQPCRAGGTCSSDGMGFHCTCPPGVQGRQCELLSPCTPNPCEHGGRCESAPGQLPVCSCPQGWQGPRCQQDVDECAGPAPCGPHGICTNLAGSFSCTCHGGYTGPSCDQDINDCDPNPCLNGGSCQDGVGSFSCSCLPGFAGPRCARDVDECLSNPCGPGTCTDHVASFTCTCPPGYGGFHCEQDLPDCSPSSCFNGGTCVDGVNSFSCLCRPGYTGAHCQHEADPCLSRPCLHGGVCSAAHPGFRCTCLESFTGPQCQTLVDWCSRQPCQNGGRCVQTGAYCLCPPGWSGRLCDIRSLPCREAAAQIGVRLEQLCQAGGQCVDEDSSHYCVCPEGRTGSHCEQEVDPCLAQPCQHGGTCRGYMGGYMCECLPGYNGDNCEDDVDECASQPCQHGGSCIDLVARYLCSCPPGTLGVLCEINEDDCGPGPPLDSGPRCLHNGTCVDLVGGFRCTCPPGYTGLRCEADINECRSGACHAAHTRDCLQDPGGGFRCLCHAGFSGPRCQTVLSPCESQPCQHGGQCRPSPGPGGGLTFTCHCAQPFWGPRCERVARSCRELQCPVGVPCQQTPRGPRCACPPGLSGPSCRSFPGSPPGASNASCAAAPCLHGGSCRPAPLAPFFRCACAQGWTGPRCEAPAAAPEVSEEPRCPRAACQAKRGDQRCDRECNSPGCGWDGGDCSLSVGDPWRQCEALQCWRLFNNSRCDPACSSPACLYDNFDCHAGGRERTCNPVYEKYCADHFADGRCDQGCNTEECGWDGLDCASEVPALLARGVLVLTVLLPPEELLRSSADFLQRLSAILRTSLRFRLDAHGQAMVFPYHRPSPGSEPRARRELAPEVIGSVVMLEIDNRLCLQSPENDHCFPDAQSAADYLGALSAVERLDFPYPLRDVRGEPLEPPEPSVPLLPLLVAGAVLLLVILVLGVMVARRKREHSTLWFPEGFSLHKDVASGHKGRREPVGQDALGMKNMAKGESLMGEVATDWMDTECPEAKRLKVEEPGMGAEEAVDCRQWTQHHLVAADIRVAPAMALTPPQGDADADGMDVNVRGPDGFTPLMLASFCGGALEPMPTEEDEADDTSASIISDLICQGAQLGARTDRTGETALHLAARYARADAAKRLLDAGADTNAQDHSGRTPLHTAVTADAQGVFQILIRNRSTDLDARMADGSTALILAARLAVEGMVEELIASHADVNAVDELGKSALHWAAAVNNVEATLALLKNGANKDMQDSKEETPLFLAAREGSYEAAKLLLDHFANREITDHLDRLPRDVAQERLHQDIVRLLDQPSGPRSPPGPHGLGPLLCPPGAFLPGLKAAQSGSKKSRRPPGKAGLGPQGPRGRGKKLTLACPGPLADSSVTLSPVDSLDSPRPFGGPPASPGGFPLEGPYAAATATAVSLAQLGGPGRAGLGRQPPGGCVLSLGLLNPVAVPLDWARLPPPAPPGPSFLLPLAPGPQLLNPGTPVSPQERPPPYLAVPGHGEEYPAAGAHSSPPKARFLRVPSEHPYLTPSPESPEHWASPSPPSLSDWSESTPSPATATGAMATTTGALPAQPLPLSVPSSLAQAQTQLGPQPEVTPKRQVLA

[20] = probe aEGFR binding to arrayed compounds – biochemical, biotinylated probe, 635/667 nm fluorescence, primary screen (AID 1097); conditions: small-molecule microarray, higher = more signal;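 also: probe is a biotinylated anti-EGFR antibody binding compounds printed on slides; score combines fluorescence near 667 nm and signal to noise of each spot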

Row | Structure (SMILES) | composite z-score [1] | composite z-score [2] | composite z-score [3] | composite z-score [4] | composite z-score [5] | composite z-score [6] | composite z-score [7] | z-score [8] | composite z-score [9] | composite z-score [10] | composite z-score [11] | z-score [12] | z-score [13] | z-score [14] | composite z-score [15] | z-score [16] | composite z-score [17] | composite z-score [18] | composite z-score [19] | composite z-score [20]
1 | CC(C)c1ccc(NN2C(C(O)c3ccco3)C=CC3C(=O)N(c4ccccc4)C(=O)C32)cc1 (stereo not given) | 0.447 | 0.334 | 0.106 | 0.677 | 1.71 | 1.46 | 1.2 | -1.22 (inactive) | 1.34 | -0.0606 | 1.57 | 0.61 (inactive) | 0.431 (inactive) | -0.419 (inactive) | 3.27 | -0.577 (inactive) | 0.0997 | 0.18 | 1.02 | 0.0308
2 | COCCCNC(=O)[C@@H]1c2ccccc2C(=O)N(Cc2ccccc2C(F)(F)F)[C@H]1c1ccc(CO)cc1 | 0.6 | 0.054 | -0.0284 | -0.445 | -0.356 | 0.068 | 1.16 | 0.421 (inactive) | 0.0584 | -0.0726 | 0.12 | -0.409 (inactive) | -0.514 (inactive) | -0.368 (inactive) | 0.73 | 0.598 (inactive) | -0.0855 | -0.789 | -0.941 | -0.0146
3 | [N-]=[N+]=NCc1ccccc1[C@H]1OC(c2ccc(OCCCO)cc2)=N[C@@]1(CCS(=O)(=O)c1ccccc1)C(N)=O | 0.573 | 1.33 | 0.145 | 0.763 | 1.65 | 2.03 | 1.36 | 4.66 (inactive) | 0.805 | -0.0645 | 1.47 | 0.0249 (inactive) | -0.131 (inactive) | -0.595 (inactive) | 3.36 | -0.199 (inactive) | 0.074 | 0.086 | 0.861 | 0.0929
4 | Cc1ccc(S[C@]2(C(=O)NC3CC3)CC(=O)N(Cc3ccccc3Cl)[C@@H]2c2ccc(CO)cc2I)cc1 | 0.29 | 0.132 | -0.106 | 0.171 | 0.0538 | 1.72 | 1.24 | -2.19 (inactive) | -0.0129 | -0.123 | 1.54 | -0.362 (inactive) | -1.83 (inactive) | 0.67 (inactive) | 3.22 | 0.481 (inactive) | 0.0448 | 1.34 | 0.304 | -0.0238
5 | C=CC[C@@]12N=C(c3ccc(OCCCO)cc3)O[C@@H]1c1ccccc1N(CCS(=O)(=O)c1ccccc1)C2=O | -0.015 | -0.302 | 0.188 | 0.0692 | 0.659 | 1.22 | 1.32 | 0.601 (inactive) | 0.261 | -0.0391 | 1.55 | -0.484 (inactive) | -1.56 (inactive) | 0.793 (inactive) | 2.34 | 1.45 (inactive) | -0.291 | 1.28 | 1.13 | 0.0153
6 | O=C1O[C@@H](c2ccccc2)[C@@H](c2ccccc2)N2[C@@H](c3ccc(O)cc3)[C@]3(C(=O)Nc4ccc(C#CCCO)cc43)[C@@H](C(=O)Nc3nc4ccccc4s3)[C@H]12 | 0.0071 | 1.27 | -0.0721 | 0.987 | 0.37 | 1.45 | 1.19 | 0.213 (inactive) | 0.158 | -0.236 | 1.55 | 0.782 (inactive) | 0.403 (inactive) | 1.93 (inactive) | 2.81 | 0.887 (inactive) | -0.119 | 1.35 | 0.851 | -0.0036
7 | CC(C)C(O)C1C=CC2C(=O)N(C)C(=O)C2N1Nc1ccccc1 (stereo not given) | 0.383 | 0.681 | 0.364 | 0.914 | 1.69 | 1.19 | 1.37 | 2.73 (inactive) | 1.35 | 0.67 | 0.694 | 0.324 (inactive) | -0.163 (inactive) | 0.204 (inactive) | 3.3 | -0.381 (inactive) | 0.873 | 0.206 | 0.707 | 0.515
8 | CC(C)C[C@@H]1NC(=O)[C@H]2C[C@@H](C(=O)NCCCCCC[N+](C)(C)C)[C@@H](c3cccc(OCCO)c3)N2C1=O | -0.183 | 0.121 | -0.152 | -0.214 | -0.356 | -0.0252 | 1.34 | 4.18 (inactive) | -0.601 | -0.134 | 1.13 | -1.15 (inactive) | -0.455 (inactive) | -0.794 (inactive) | 2.49 | 0.319 (inactive) | -0.166 | 1.47 | 1.07 | 0.038
9 | CCCC=C(CCC)[C@@H](NP(=O)(c1ccccc1)c1ccccc1)c1ccc(C(F)(F)F)cc1 | -0.176 | 0.158 | -0.0975 | 0.0842 | 0.131 | 1.74 | 0.557 | 1.96 (inactive) | 0.237 | 0.0216 | 0.804 | -0.276 (inactive) | 0.423 (inactive) | 0.0291 (inactive) | 1.01 | -0.159 (inactive) | 0.0593 | -0.13 | 0.11 | 0.58
10 | C=CCN1C(=O)[C@@]2(O[C@@H](CCn3cc([C@H](O)c4ccccc4)nn3)[C@H]([Si](C)(C)c3ccc(OC)cc3)[C@H]2C)c2ccccc21 | -0.0119 | 0.395 | -0.036 | 0.386 | 0.501 | 1.31 | 1.01 | -1.45 (inactive) | 0.728 | -0.289 | 1.55 | -0.78 (inactive) | -0.0638 (inactive) | 0.307 (inactive) | 1.02 | 1.1 (inactive) | -0.0507 | 0.442 | 1.16 | -0.094
